# Several values for one entry are separate records, joined by “and”; a condition that tells them apart may be missing. Equal entries are not always repeated. Records with an inconclusive call do not appear. Activity calls are given as the source filed them. Unless noted, how the calls were made is not given here.
# What was measured:
# [1] = inhibitors of Cryptococcus chitosan production, flow cytometry, Cibacron Brilliant Red staining (AID 1347148); conditions: Cryptococcus neoformans chitosan, stronger effect = lower value; at 10 µM unless noted;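 further: compound exposure lasted three days at 37 degrees C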
# [2] = kinase inhibitors against Plasmodium liver-stage infection, cell-based, known kinase inhibitor set, luminescence, hepatoma host viability (AID 624392); conditions: Plasmodium liver stage in hepatoma cells, luciferase luminescence, concentration not given here; liver cell % of control: measured here: host liver cell viability; parasite % of control: stronger effect = lower value;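 further: infected cells incubated roughly two days before readout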
# [3] = biological target: Mitogen-activated protein kinase 7 (Homo sapiens) (UniProt Q13164); test: ERK5 transactivation activators in reporter cells, primary screen, cell-based, HTS (AID 1508626;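 active means luciferase signal above three times the same-plate solvent-only control wells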;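 further: luciferase driven by Gal4-ERK5 fusion binding five Gal4 sites before minimal TATA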); conditions: HeLa Gal4-ERK5 transactivation, 18 h, at 5 µM, stronger effect = higher value
# [4] = biological target: ATP-dependent translocase ABCB1 (Homo sapiens) (UniProt P08183); test: MDR1 (ABCB1) efflux transporter inhibition, cell-based (AID 377; in the data active means fluorescence slope change above about 50%); conditions: MDR1-expressing cells, fluorescent substrate accumulation slope; stronger effect = higher value; concentration not given here
# [5] = hESC survival regulators, cell-based (AID 493140); conditions: human embryonic stem cell survival screen; stronger effect = higher value;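 further: cells exposed to compounds for four days before counting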
# [6] = LFS_MB_2R medulloblastoma cell growth inhibition, synergistic combos for chromothripsis tumors, cisplatin combos (AID 1671457; in the data active means inhibition above about 80%;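 further: cells exposed to compound for four days before readout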); conditions: LFS_MB_2R medulloblastoma cells, stronger effect = higher value
# [7] = UWB1.289_BRCA1 ovarian cancer growth, cell-based, BGB or cisplatin combinations (AID 1671459; in the data active means inhibition above about 80%); conditions: UWB1.289 BRCA1 ovarian carcinoma, drug combinations, stronger effect = higher value
# [8] = human astrocyte viability loss, single and combined drugs, cytotoxicity control for chromothriptic childhood tumor combination screen, cell-based, BGB or cisplatin IC20 combos (AID 1671460; in the data active means inhibition above about 80%;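 further: cells exposed to compounds for 96 hours before viability readout; 0% = vehicle and 100% = killing control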); conditions: Human astrocytes, drug combinations, stronger effect = higher value
# [9] = measured here: combination with cisplatin, at 0.5 µM
# [10] = measured here: combination with cisplatin, at 5 µM
# [11] = BGB combination, concentration series, at 5 µM
# [12] = cisplatin combination, concentration series, at 5 µM
# [13] = measured here: combo with BGB IC20, at 0.5 µM
# [14] = measured here: combo with cisplatin IC20, at 0.5 µM
# Chain of Mitogen-activated protein kinase 7 (Homo sapiens) (Q13164 whole entry, looked up, the tested form may be a part): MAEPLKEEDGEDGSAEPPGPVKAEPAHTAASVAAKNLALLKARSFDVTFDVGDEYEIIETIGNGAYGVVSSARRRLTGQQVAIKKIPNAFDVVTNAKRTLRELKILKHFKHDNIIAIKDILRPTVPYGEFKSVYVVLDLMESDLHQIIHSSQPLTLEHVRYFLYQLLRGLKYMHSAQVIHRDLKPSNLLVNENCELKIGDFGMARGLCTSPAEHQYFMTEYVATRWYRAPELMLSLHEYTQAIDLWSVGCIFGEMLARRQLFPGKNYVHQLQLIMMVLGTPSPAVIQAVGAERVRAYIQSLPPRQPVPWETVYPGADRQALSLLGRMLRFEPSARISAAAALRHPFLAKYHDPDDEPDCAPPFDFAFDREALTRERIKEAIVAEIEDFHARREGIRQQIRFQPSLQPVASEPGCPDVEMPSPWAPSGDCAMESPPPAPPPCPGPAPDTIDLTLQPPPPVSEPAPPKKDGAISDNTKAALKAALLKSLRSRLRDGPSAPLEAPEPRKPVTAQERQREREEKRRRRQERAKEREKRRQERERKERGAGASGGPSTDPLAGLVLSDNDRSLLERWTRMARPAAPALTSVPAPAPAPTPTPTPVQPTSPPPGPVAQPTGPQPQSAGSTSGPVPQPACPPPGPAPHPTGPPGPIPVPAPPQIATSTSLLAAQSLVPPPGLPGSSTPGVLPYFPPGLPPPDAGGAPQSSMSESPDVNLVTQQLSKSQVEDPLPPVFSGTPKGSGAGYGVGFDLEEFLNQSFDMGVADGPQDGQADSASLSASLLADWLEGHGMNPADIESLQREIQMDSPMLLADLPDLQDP
# Chain of ATP-dependent translocase ABCB1 (Homo sapiens) (P08183 whole entry, looked up): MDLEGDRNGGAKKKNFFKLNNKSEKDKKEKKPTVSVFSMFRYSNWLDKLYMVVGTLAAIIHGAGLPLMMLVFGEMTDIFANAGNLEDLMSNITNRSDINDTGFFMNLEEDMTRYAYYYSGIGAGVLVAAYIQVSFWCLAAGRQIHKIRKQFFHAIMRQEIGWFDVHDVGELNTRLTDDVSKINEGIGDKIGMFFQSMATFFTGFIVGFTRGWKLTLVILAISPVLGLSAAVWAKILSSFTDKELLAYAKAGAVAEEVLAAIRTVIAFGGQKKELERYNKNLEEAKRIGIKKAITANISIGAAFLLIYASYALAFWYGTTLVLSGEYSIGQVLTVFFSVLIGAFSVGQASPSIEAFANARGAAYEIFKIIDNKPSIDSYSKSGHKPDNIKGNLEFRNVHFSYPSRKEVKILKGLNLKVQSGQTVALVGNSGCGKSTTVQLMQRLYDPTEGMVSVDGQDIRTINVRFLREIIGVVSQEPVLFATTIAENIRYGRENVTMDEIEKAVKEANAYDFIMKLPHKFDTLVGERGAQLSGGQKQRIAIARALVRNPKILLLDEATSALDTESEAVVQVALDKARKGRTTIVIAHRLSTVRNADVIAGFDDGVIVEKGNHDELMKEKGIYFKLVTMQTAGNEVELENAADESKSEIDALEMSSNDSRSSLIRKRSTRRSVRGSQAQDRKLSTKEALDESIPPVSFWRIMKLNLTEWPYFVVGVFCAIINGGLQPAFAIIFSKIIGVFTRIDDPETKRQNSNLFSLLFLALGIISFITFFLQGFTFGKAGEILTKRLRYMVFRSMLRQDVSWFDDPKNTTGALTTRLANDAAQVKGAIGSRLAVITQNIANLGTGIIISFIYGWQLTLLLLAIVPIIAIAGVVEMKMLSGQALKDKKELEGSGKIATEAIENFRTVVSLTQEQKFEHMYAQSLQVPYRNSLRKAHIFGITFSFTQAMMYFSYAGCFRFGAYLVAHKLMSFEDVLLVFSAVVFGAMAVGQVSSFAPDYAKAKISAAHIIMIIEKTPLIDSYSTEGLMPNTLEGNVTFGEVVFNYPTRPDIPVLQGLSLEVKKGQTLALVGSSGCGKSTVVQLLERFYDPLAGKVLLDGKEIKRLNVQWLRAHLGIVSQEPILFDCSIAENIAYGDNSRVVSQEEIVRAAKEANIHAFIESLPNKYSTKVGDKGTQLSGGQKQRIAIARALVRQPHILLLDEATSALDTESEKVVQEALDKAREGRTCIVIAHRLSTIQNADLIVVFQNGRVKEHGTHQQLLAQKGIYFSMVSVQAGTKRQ
smiles,measurement,setting,value
N=C(N)c1ccc2cc(OC(=O)c3ccc(N=C(N)N)cc3)ccc2c1,fold fluorescence,[1],12.2 [at 143.9 µM] (inactive)
Cc1ccc(Nc2nccc(N(C)c3ccc4c(C)n(C)nc4c3)n2)cc1S(N)(=O)=O,liver cell % of control,[2],87.8% and 92.8% and 108%
same,parasite % of control,[2],30.2% (inactive) and 10.9% (inactive) and 16.3% (inactive)
NC(=O)c1ncn([C@@H]2O[C@H](CO)[C@@H](O)[C@H]2O)c1N,luciferase signal,[3],16 AU (inactive)
Clc1ccc(C(Cn2ccnc2)OCc2c(Cl)cccc2Cl)c(Cl)c1 (stereo not drawn),fluorescence slope change,[4],107% (active)
same,survival,[5],13.2 (inactive)
C=CC(=O)Nc1cc2c(Nc3ccc(F)c(Cl)c3)ncnc2cc1OCCCN1CCOCC1,liver cell % of control,[2],85.5% and 77.3% and 90.4%
same,parasite % of control,[2],36.7% (inactive) and 39.4% (inactive) and 33.2% (inactive)
CN1CCCN=C1/C=C/c1cccs1,survival,[5],25.8 (inactive)
CCOC(=O)Nc1ccc(NCc2ccc(F)cc2)nc1N,inhibition,[6]; at 0.5 µM,-26.1% (inactive)
same,inhibition,[6]; [9],-30.1%
same,inhibition,[6]; [10],-38%
same,inhibition,[7]; [11],-6.96%
same,inhibition,[7]; at 0.5 µM,-1.39% (inactive)
same,inhibition,[7]; [12],8.03%
same,inhibition,[8]; at 0.5 µM,3.76% (inactive)
same,inhibition,[8]; [13],6.16%
same,inhibition,[8]; [14],13.9%
C#Cc1cccc(Nc2ncnc3cc(OCCOC)c(OCCOC)cc23)c1,liver cell % of control,[2],94.7% and 95% and 97.1%
same,parasite % of control,[2],281% (inactive) and 87% (inactive) and 63.1% (inactive)
CC1=C(C)C(=O)C(CCCCC#CCCCC#CCO)=C(C)C1=O,fold fluorescence,[1],9.55 [at 153.2 µM] (inactive)
O=c1[nH]c(=O)n([C@H]2C[C@H](O)[C@@H](CO)O2)cc1C(F)(F)F,luciferase signal,[3],36 AU (inactive)
same,inhibition,[6]; at 0.5 µM,-13.5% (inactive)
same,inhibition,[6]; [9],-15.3%
same,inhibition,[6]; [10],-85.8%
same,inhibition,[7]; [11],3.66%
same,inhibition,[7]; at 0.5 µM,-12.4% (inactive)
same,inhibition,[7]; [12],9.54%
same,inhibition,[8]; at 0.5 µM,-1.16% (inactive)
same,inhibition,[8]; [13],5.49%
same,inhibition,[8]; [14],-19.9%
C[C@@H]1C[C@H]2[C@@H]3CCC4=CC(=O)C=C[C@]4(C)[C@@]3(Cl)[C@@H](O)C[C@]2(C)[C@@]1(OC(=O)c1ccco1)C(=O)CCl,fluorescence slope change,[4],21.4% (inactive)
same,survival,[5],4.67 (inactive)
C(=C\c1ccccc1)/CN1CCN(C(c2ccccc2)c2ccccc2)CC1,fluorescence slope change,[4],102% (active)
same,survival,[5],11.3 (inactive)
CCCCCCCCCCCCCCC[C@H](O)[C@@H](N)CO,survival,[5],80 (inactive)
same,fold fluorescence,[1],7.01 (inactive)
CC(=O)Oc1cc(C(F)(F)F)ccc1C(=O)O,survival,[5],9.25 (inactive)
O=c1[nH]c(=O)n([C@H]2C[C@H](O)[C@@H](CO)O2)cc1Br,inhibition,[6]; at 0.5 µM,-21.2% (inactive)
same,inhibition,[6]; [9],-22.2%
same,inhibition,[6]; [10],-17.4%
same,inhibition,[7]; [11],35.6%
same,inhibition,[7]; at 0.5 µM,9.43% (inactive)
same,inhibition,[7]; [12],29%
same,inhibition,[8]; at 0.5 µM,11% (inactive)
same,inhibition,[8]; [13],6.3%
same,inhibition,[8]; [14],12.5%
OCCN1CCN(CC/C=C2/c3ccccc3Sc3ccc(C(F)(F)F)cc32)CC1,fluorescence slope change,[4],77.6% (active)
same,survival,[5],3.17 (inactive)
C#CC1(O)CC[C@H]2[C@@H]3CCC4=CCCC[C@@H]4[C@H]3CC[C@@]21C (stereo partly drawn),fluorescence slope change,[4],88.5% (active)
same,luciferase signal,[3],80 AU (inactive)
C#C[C@]1(OC(C)=O)CC[C@H]2[C@@H]3CCC4=C[C@@H](OC(C)=O)CC[C@@H]4[C@H]3CC[C@@]21C,survival,[5],3.67 (inactive)
same,luciferase signal,[3],64 AU (inactive)

# Reference: PubChem BioAssay
